An excerpt weighted towards active compounds, which were near 3% of everything screened.
Arbovirus inh: arbovirus infection inhibition | arbovirus infection cell-based antiviral screen | inhibition, % at 10 µM | hit rate 0.37% among 200,000; in the data active = inhibition above about 30%
Mcl1 Bid PPI: disrupts binding of human Mcl-1 to Bid peptide. Q07820. AID 1021. TR-FRET Mcl-1/Bid-Dy647 peptide binding, 1536-well. hit rate 0.97% among 220,000. inhibition, % at 21.7 µM;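 active = compounds that cut the binding signal by more than half at the single screening dose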;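 also: His-tagged Mcl-1 with europium anti-His antibody binding Bid BH3 peptide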
Target sequence (Q07820 whole entry, looked up): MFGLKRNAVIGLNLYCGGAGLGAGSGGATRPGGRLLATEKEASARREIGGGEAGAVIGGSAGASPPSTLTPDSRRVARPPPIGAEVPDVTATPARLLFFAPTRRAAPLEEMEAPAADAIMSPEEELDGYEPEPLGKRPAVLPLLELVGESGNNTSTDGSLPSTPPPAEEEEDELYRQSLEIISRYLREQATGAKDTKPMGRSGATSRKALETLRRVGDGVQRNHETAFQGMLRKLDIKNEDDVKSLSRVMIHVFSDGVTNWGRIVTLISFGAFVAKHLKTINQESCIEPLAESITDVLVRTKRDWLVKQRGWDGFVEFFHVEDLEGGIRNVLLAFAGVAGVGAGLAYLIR
14-3-3 Bad inh: disrupts binding of bovine 14-3-3 zeta to phospho-Bad peptide | hit rate 0.71% among 220,000 | inhibition, % at 21.7 µM | AID 781 | TR-FRET 14-3-3zeta/Dy647-pBad peptide displacement, 1 h | P63103;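 active = inhibition above about 70%, limit read from the data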
Target sequence (P63103 whole entry, looked up): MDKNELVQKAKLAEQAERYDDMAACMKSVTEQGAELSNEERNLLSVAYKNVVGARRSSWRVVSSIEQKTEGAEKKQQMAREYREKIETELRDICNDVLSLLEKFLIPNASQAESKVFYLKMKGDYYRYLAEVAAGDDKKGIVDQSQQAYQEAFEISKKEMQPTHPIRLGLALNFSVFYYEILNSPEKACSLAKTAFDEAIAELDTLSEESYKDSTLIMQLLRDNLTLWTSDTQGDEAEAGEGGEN
Mcl1 Noxa PPI: disrupts binding of human Mcl-1 to Noxa peptide | hit rate 1.5% among 220,000 | Q07820 | inhibition, % at 21.7 µM | TR-FRET Mcl-1/Noxa peptide binding, 2 h;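 active = compounds that cut the protein-peptide binding signal by more than 50% relative to plate controls in a single-dose test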;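 also: His-tagged Mcl-1 with rhodamine Noxa BH3 peptide and terbium anti-His antibody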
Bim-Mcl-1: human Bim-Mcl-1 interaction inhibition; Bead-based flow cytometry, Bim peptide-Mcl-1 binding; inhibition, % at 10 µM; hit rate 0.1% among 190,000; AID 1009; in the data active = inhibition above about 40%
Large screens that a line does not name were inactive; [ ] = remark or other dose.

S=c1[nH]nc(-c2ccc3ccccc3n2)n1-c1ccc2ncccc2c1	Mcl1 Noxa PPI 70.0
COc1ccc(N=c2oc3ccc(OC)cc3cc2-c2nc3ccccc3[nH]2)cc1	none
C/C(N)=C(/C#N)C(=O)COC(=O)c1ccc(NC(N)=O)cc1	none (no result: Arbovirus inh, Bim-Mcl-1)
CCn1nnc(NC(=O)c2cccc(-c3cc4ccccc4oc3=O)c2)n1	none
CCc1cccc(CC)c1NC(=O)COC(=O)CC1c2ccccc2CCN1S(=O)(=O)c1ccccc1 (centres undefined)	none
COc1cccc(NC(=S)NNC(=O)Cn2nc(C(F)(F)F)cc2C)c1	none
CCOc1ccccc1CN(CCc1ccc2c(c1)OCO2)Cc1ccccn1	14-3-3 Bad inh 72 (no result: Bim-Mcl-1)
COc1ccc(/C=N/NC(=O)c2ccc(CN3c4cccc5cccc(c45)S3(=O)=O)cc2)cc1	none
CCOC(=O)CSc1nnc2n1C(C)(C)Cc1ccccc1-2	Mcl1 Noxa PPI 92.4
O=C(Nc1ccc2nc(-c3cccs3)[nH]c2c1)c1cccs1	none
Cc1c(O)cc2c(c1O)C(=O)CC(c1ccccc1)O2 (centres undefined)	none (no result: Arbovirus inh, Bim-Mcl-1)
COc1ccccc1N(C(=O)c1ccncc1)c1nc(-c2ccc([N+](=O)[O-])cc2)cs1	none
C=C1C(=O)[C@@]23[C@H](O)C[C@@H]4C(C)(C)CC[C@H](O)[C@]4(C)[C@@H]2C[C@H](O)[C@@H]1[C@H]3O	Mcl1 Bid PPI 79.9
Cc1ccc(NC(=O)c2c3c(nc4ccccc24)CCC3)cc1S(=O)(=O)N(C)C	none
COc1cc(/C=N/NC(=O)c2ccc(CSc3nncn3C)cc2)ccc1OCC(=O)N1CC(C)OC(C)C1 (centres undefined)	none
CNCc1ccccc1OCC(=O)Nc1ccccc1	none
Cc1cccc(-c2nc3sc(C)cc3c(=O)o2)c1	none
CC(=O)c1csc(-c2ccccc2)n1	none
Cc1cc(C(=O)CSc2nnc(-c3ccncc3)n2-c2ccccc2)c(C)n1C	Mcl1 Bid PPI 50.9
COc1ccc(O)c(/C=N/n2c(-c3ccco3)csc2=Nc2cccnc2)c1	none
CCc1ccc(CC2S/C(=C(\C#N)C(C)=O)NC2=O)cc1 (centres undefined)	Arbovirus inh 32.5
CCCCCC(=O)NC(=S)Nc1ccc2oc(=O)ccc2c1	Mcl1 Noxa PPI 56
CC(=O)N(/N=C/c1cccc(C)c1)c1nc(-c2ccc(Br)cc2)cs1	Mcl1 Bid PPI 99.0
Cc1c(Br)cc(C(=O)NC2CCCCC2)c(C)c1C	none
COc1ccc2nc(NC(=O)CSc3nnc(N)s3)sc2c1	Mcl1 Noxa PPI 53.7
O=C(Nc1ncccn1)c1ccc(C(F)(F)F)cc1	none
O=C(c1ccccc1)c1ccc2nc(-c3ccco3)c(-c3ccco3)nc2c1	Mcl1 Noxa PPI 99.1
CC1=C(C(=O)OC(C)C)C(c2ccccc2Cl)CC(=O)N1 (centres undefined)	14-3-3 Bad inh 80.0
CCCC(=O)Nc1c2c(nc3ccccc13)N(c1ccccc1)CC2	none
CC(NC(=S)Nc1ccc(Cl)cc1)C(c1ccccc1)N1CCOCC1 (centres undefined)	14-3-3 Bad inh 71
CC(=O)Nc1ccc(NC(=O)CN2CCN(c3cccc(C(F)(F)F)c3)CC2)cc1	none
CC(=O)c1ccc(NC(=O)Nc2ccc3c(c2)N(C)C(=O)CS3)cc1	Mcl1 Noxa PPI 61
Cc1ccc(NC(=O)CN2C(=O)N/C(=C\c3cccn3-c3cccc(C(=O)O)c3)C2=O)cc1	Mcl1 Noxa PPI 63
OCC1(Cc2ccc(Cl)cc2)CCN(Cc2ccc(Oc3ncccn3)cc2)CC1	none
CCOc1ccc(NC(=O)Nc2ccc3c(c2)N(C)C(=O)CS3)cc1	none
CC(C)C(c1nnnn1CCc1ccccc1)N1CCSCC1 (centres undefined)	none
O=C(Nc1ccc2c(c1)OCCO2)c1cccc2nc3ccccc3nc12	Mcl1 Noxa PPI 62
O=C(CN1CCCCC1)Nc1c2c(nc3ccccc13)N(c1ccccc1)CC2	14-3-3 Bad inh 71.2
CC1(c2nnc(Cc3ccccc3)o2)CC(c2cccc(Cl)c2)=NO1 (centres undefined)	none (no result: Arbovirus inh, Bim-Mcl-1)
Cc1ccc(S(=O)(=O)c2c(N)n(/N=C/c3ccco3)c3nc4ccccc4nc23)cc1	none
C#CCOCCOCCOCCNc1nc(N2CCN(C(=O)[C@H](C)n3cc(CCCN=C(N)N)nn3)CC2)nc(N2CCN(C(=O)[C@H](C)n3cc(CCCN=C(N)N)nn3)CC2)n1	none
COc1cc(/C=C(/NC(C)=O)C(=O)O)cc(Cl)c1OCc1ccc(Br)cc1	Mcl1 Noxa PPI 102 (no result: Arbovirus inh, Bim-Mcl-1)
COc1cccc(N=c2oc3ccc(OC)cc3cc2-c2nc3ccccc3[nH]2)c1	14-3-3 Bad inh 79[fluorescence artefact?]
C=CCSc1nc2c(cc1C#N)CCC2	14-3-3 Bad inh 90[fluorescence artefact?]
Cc1ccc2[nH]c(=O)c(-c3nc4cc(C)ccn4c3NCc3ccco3)cc2c1	Mcl1 Bid PPI 80, Mcl1 Noxa PPI 60
Oc1c(Br)cc(C=Nc2ccc3nc(-c4ccccc4)[nH]c3c2)c(O)c1Br	Mcl1 Noxa PPI 94.1
Cc1ccc2nc(/C(C#N)=C\c3ccc([N+](=O)[O-])o3)[nH]c2c1	Mcl1 Bid PPI 51.6, Mcl1 Noxa PPI 66.0
Cc1c(Cl)cccc1NC(=O)c1cc(-c2ccccc2O)n[nH]1	Arbovirus inh 30.5
C=CCn1c(SCc2c(F)cccc2Cl)nnc1-c1ccco1	none
O=C(NCC1CCCO1)c1ccc(CSCc2cccc(F)c2)o1 (centres undefined)	Mcl1 Bid PPI 89
O=C(/C=C/c1cccc(Br)c1)N1CCN(c2cccc(C(F)(F)F)c2)CC1	none
COc1ccccc1N1C(=O)C=C(Sc2nc(C)cc(C)n2)C1=O	Mcl1 Noxa PPI 54.4 (no result: Arbovirus inh, Bim-Mcl-1)
COc1ccccc1CNC(=O)/C=C/c1ccc(Br)o1	Mcl1 Noxa PPI 69.6
C#CCOCCOCCOCCNc1nc(N2CCN(C(=O)Cn3cc(CCCN=C(N)N)nn3)CC2)nc(N2CCN(C(=O)[C@H]([C@@H](C)CC)n3cc(CCC(=O)O)nn3)CC2)n1	none
Cc1ccc(-c2cc(C(=O)Nc3ccc4c(c3)OCCO4)c3ccccc3n2)cc1	none
O=[N+]([O-])c1cc(/C=N\Nc2nccs2)ccc1O	Mcl1 Bid PPI 61, 14-3-3 Bad inh 75[fluorescence artefact?], Mcl1 Noxa PPI 101
CNc1ccc(Br)cc(C(=O)/C=C/c2cc(OC)ccc2OC)c1=O	Mcl1 Noxa PPI 86.8
Cc1oc2c(O)c(O)ccc2c(=O)c1-c1ccccc1	Mcl1 Noxa PPI 71 (no result: Bim-Mcl-1)
CCN(CC)CCNC(=O)/C(=C/c1cn(CC)c2ccccc12)NC(=O)c1cc(OC)c(OC)c(OC)c1	none
Cc1ccc(-n2[nH]c(C)c(/C=N/Nc3ccc([N+](=O)[O-])cc3[N+](=O)[O-])c2=O)cc1C	Mcl1 Noxa PPI 54.5
CCOC(=O)c1cnc(-n2nc(C)cc2C)nc1Nc1ccc(N(C)C)cc1	Mcl1 Noxa PPI 72.5
O=C(Cn1cnc2scc(-c3cccc([N+](=O)[O-])c3)c2c1=O)NCc1ccco1	Mcl1 Noxa PPI 66.8
CCCCCC#CCC#CCC#CCC#CCCCC(=O)O	Mcl1 Bid PPI 100, 14-3-3 Bad inh 89, Mcl1 Noxa PPI 103
Cc1ccnc(NC(=O)CCC(=O)N(CC(=O)NC(C)(C)C)c2ccc(F)c(Cl)c2)c1	none
CN=c1scc(-c2ccccc2F)n1/N=C/c1ccc(O)c(O)c1O	Mcl1 Noxa PPI 58
Nc1nc(N)c(N=Nc2ccc(C(=O)O)cc2)c(N)n1	none (no result: Arbovirus inh, Bim-Mcl-1)
COc1ccc(N(C(C)C(=O)N/N=C/c2cccnc2)S(C)(=O)=O)cc1 (centres undefined)	none
COc1ccc(/C=N/NC(=O)c2ccc(COc3cccc4cccnc34)cc2)cc1O	Mcl1 Noxa PPI 50.7 (no result: Arbovirus inh, Bim-Mcl-1)
COc1ccc(NC(=O)c2c3c(nc4ccccc24)CCC3)cc1S(=O)(=O)N1CCOCC1	Mcl1 Noxa PPI 67.0
CCN(CC)c1ccc(C=C2C(=O)OC3(CCCCC3)OC2=O)cc1	none
CCNc1nc(NCC)nc(N/N=C/c2ccc(O)c(O)c2)n1	Mcl1 Noxa PPI 54
